Experiment [1] is described as follows: qHTS assay to identify small molecule antagonists of the constitutive androstane receptor (CAR) signaling pathway - cell viability counter screen (AID 1224837). Further: nearly all actives have a fitted effect of over 45% in size. Summed up: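 Using CellTiter-Fluor, viability is scored in HepG2 cells stably carrying hCAR and a 2.2kb CYP2B6 reporter after 23 hr compound exposure across 15 concentrations, with CITCO present at 50 nM.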

Experiment [2] addresses Nuclear receptor subfamily 1 group I member 3 (Homo sapiens) (UniProt Q14994). In words: qHTS assay to identify small molecule antagonists of the constitutive androstane receptor (CAR) signaling pathway (AID 1224838).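 Further: HepG2 cells stably expressing hCAR with CYP2B6 luciferase reporter stimulated by CITCO; nearly all actives have a fitted effect of over 40% in size.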 Summed up: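 Reporter luminescence was quantified after 24 h exposure of hCAR/CYP2B6-2.2kb double-stable HepG2 cells to compounds at 15 concentrations in the presence of 50 nM CITCO final.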

Experiment [3] concerns the target Thyrotropin receptor (Homo sapiens) (UniProt P16473). In words: qHTS assay to identify small molecule agonists of the thyroid stimulating hormone receptor (TSHR) signaling pathway (AID 1224843; calls by dose curve; further: nearly all actives have a fitted effect of over 45% in size). Summed up: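 TSHR-HEK293 cells in agonist mode, 30 min room-temperature step, then cAMP measured by competitive HTRF (cAMP-d2 with anti-cAMP cryptate) after 1 h at room temperature. Tested at 15 concentrations in triplicate.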
In general terms: qHTS replaces the single test concentration by a dilution series.

Experiment [4] in a line: qHTS assay to identify small molecule agonists of the hypoxia (HIF-1) signaling pathway - cell viability counter screen (AID 1224844; calls by dose curve; further: nearly all actives have a fitted effect of over 50% in size). A digest of the protocol: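 Multiplexed with the HRE beta-lactamase assay, this viability read used CellTiter-Glo luminescence (30 min, RT) on HRE-bla ME-180 cells treated 17 hrs with compounds in 0.5% dialyzed FBS medium.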
The nature of experiment [5]: qHTS assay to identify small molecule agonists of the hypoxia (HIF-1) signaling pathway (AID 1224846; active means well fitted activation curve with a large enough effect in the signal ratio in the repeat runs, not every such curve was filed as active; the % refers to the signal ratio). Summed up:
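Hypoxia-pathway activation was scored as increased beta-lactamase from an HRE-controlled reporter in ME-180 cells; plated at 2,000 cells per well with 0.5% dialyzed FBS, they were exposed 17 hrs to compounds and then given CCF4-AM.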

Experiment [6] can be described thus: qHTS RealTime-Glo MT Cell Viability Assay in HepG2 cells - 24 hour (AID 1224867). Further: nearly all actives have a fitted effect of over 50% in size. A digest of the protocol: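 HepG2 cells (600/well) were dispensed with RealTime-Glo reagents, incubated 5 h at 37 °C, then treated with compounds in DMSO for up to 40 h. Nonlytic NanoLuc luminescence reflecting viable cells was read at each stated time point.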
The nature of experiment [7]: A CellTox Green Cytotoxicity Assay to monitor cytotoxicity in HEK293 cells - 0 hour (AID 1224869). Further: nearly all actives have a fitted effect of over 50% in size. Summed up: (§1)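 Seeding of HEK293 cells together with cytotoxicity dye preceded a 5 h incubation at 37 C/5% CO2. Test compounds in DMSO were then added and fluorescence monitored across 40 h.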
Experiment [8] is described as follows: A CellTox Green Cytotoxicity Assay to monitor cytotoxicity in HEK293 cells - 40 hour (AID 1224871). Further: nearly all actives have a fitted effect of over 45% in size. A digest of the protocol: as §1
The nature of experiment [9]: qHTS RealTime-Glo MT Cell Viability Assay in HepG2 cells - 8 hour (AID 1224873). Further: nearly all actives have a fitted effect of over 55% in size. A digest of the protocol:
(§2)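 HepG2 cells (600/well) mixed with RealTime-Glo MT reagent, settled 5 h at 37 C/5% CO2 before compound addition. Nonlytic NanoLuc luminescence from viable-cell prosubstrate reduction read repeatedly during 40 h treatment at 37 C.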

Experiment [10] is described as follows: qHTS assay to identify small molecule agonists of H2AX (AID 1224845; active means well fitted activation curve with a large enough effect in the signal ratio in the repeat runs, not every such curve was filed as active; the % refers to the signal ratio). Summed up:
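Wild-type CHO-K1 cells, plated overnight, exposed 3hr at 37C to 15 concentrations (0.76% DMSO final). Lysed, then HTRF anti-pH2AX (S139) cryptate and anti-H2AX-d2 antibodies, 24 hr room temperature; 665/620 nm emission read.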

Experiment [11] can be described thus: qHTS assay to identify small molecule agonists of H2AX - cell viability counter screen (AID 1224847; calls by dose curve; further: top concentration of the series differs between compounds; nearly all actives have a fitted effect of over 30% in size). Summed up:
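CHO-K1 wt, 1000 cells/well, o/n 37C; cpds 15 conc, 3 h 37C, 0.76% DMSO; CellTiter-Glo, 30 min RT, luminescence.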

A short description of experiment [12]: qHTS RealTime-Glo MT Cell Viability Assay in HEK293 cells - 32 hour (AID 1224868). Further: nearly all actives have a fitted effect of over 50% in size. Further: potency means the concentration at half of the fitted maximal effect. A digest of the protocol: (§3)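 HEK293 cells seeded with NanoLuc/prosubstrate reagent, rested 5 h at 37 C, then dosed and kept at 37 C up to 40 h. Nonlytic real-time luminescence from viable cells read at 0, 8, 16, 24, 32 and 40 h.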
A short description of experiment [13]: qHTS RealTime-Glo MT Cell Viability Assay in HepG2 cells - 40 hour (AID 1224870). Further: nearly all actives have a fitted effect of over 50% in size. Summed up:
as §2

Experiment [14] is described as follows: qHTS RealTime-Glo MT Cell Viability Assay in HEK293 cells - 16 hour (AID 1224872). A digest of the protocol:
as §3

Experiment [15] concerns the target Nuclear receptor subfamily 1 group I member 3 (Homo sapiens) (UniProt Q14994). In words: qHTS assay to identify small molecule agonists of the constitutive androstane receptor (CAR) signaling pathway (AID 1224839). Further: nearly all actives have a fitted effect of over 15% in size. A digest of the protocol:
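Luminescence read-out (ONE-Glo, 30 min, room temperature) from double-stable HepG2-CYP2B6-hCAR cells exposed 24 h to 15-point compound series in presence of 0.75 uM PK11195 final.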

A short description of experiment [16]: qHTS assay to identify small molecule antagonists of the estrogen related receptor signaling pathway with the pleiotropic PPARgamma coactivator (PGC) from Tox21 10K library (AID 1224841; call rule not given here). A digest of the protocol:
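Each well held 2,000 PGC/ERR cells, pre-incubated six hours (37 C, 5% CO2). Test substances in DMSO were added by pin tool and left for 18 h at 37 C before luciferase detection by One-Glo.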

Experiment [17] is described as follows: qHTS assay to identify small molecule agonists of the estrogen related receptor signaling pathway with the pleiotropic PPARgamma coactivator (PGC) from Tox21 10K library (AID 1224842). Further: nearly all actives have a fitted effect of over 15% in size. Summed up:
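PGC/ERR reporter cell line, 2,000 cells per well, incubated 6 h at 37 C before 23 nL compound in DMSO was added. After 18 h at 37 C, One-Glo luminescence read following 30 min at room temperature.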

Experiment [18] in a line: qHTS assay to identify small molecule agonists of the estrogen related receptor (ERR) signaling pathway from Tox21 library (AID 1224849; calls by dose curve; further: nearly all actives have a fitted effect of over 15% in size). Conditions: ERR reporter cell line, ONE-Glo luciferase, 18 h. Summed up: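 Six hours post-seeding at 37 C/5% CO2, ERR cells receive DMSO-solubilised compounds; after 18 h at 37 C, ONE-Glo reagent is applied and luminescence recorded.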

Experiment [19] can be described thus: qHTS assay to identify small molecule antagonists of the estrogen related receptor signaling pathway with the pleiotropic PPARgamma coactivator (PGC) from Tox21 10K library - cell viability counter screen (AID 1224840; active means well fitted cell-killing curve with a large enough effect in the repeat runs, not every such curve was filed as active; further: nearly all actives have a fitted effect of over 40% in size). Summed up:
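Here the PGC/ERR cells serve as a cytotoxicity control: they are exposed to compounds for 17.5 hours at 37 C, and live-cell signal is quantified using CellTiter-Fluor fluorescence.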

Experiment [20] in a line: qHTS assay to identify small molecule antagonists of the estrogen related receptor (ERR) signaling pathway from Tox21 library (AID 1224848). Further: nearly all actives have a fitted effect of over 50% in size. A digest of the protocol: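 ERR reporter cell line (from NTP) seeded 2,000 cells/well, rested 6 h at 37 C/5% CO2, then pin-dosed with compounds in DMSO. After 18 h at 37 C, ONE-Glo added; luminescence read after 30 min at room temperature.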

Structures are written as SMILES. Values joined by “and” are separate entries in the source; they are usually repeats but may differ in a detail not shown here. Equal entries are not always repeated. Inconclusive results are not listed. More than one record can exist for a structure, and the calls need not agree. Active and inactive are the calls of the source. Unless noted, the call rests on the fitted dose curve; in most records, active means well fitted curve in the direction sought with a large enough effect in the repeat runs; inconclusive means weak or mixed curves; inactive means no such curve, though single readings can be large; an effect the other way counts as inactive or inconclusive.
On the % scale 0 is the no-effect control and ±100 the full control effect.

Chain of Nuclear receptor subfamily 1 group I member 3 (Homo sapiens) (Q14994 whole entry, looked up): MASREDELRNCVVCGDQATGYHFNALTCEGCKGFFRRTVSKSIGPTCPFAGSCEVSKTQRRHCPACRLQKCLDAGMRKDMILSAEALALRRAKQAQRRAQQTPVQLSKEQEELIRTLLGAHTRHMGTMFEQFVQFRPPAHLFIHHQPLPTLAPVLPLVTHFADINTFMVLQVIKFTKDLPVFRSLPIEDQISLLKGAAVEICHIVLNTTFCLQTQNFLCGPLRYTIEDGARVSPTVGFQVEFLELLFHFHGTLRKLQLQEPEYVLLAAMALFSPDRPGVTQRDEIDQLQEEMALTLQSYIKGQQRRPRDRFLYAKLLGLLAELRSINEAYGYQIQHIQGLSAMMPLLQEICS
Chain of Thyrotropin receptor (Homo sapiens) (P16473 whole entry, looked up): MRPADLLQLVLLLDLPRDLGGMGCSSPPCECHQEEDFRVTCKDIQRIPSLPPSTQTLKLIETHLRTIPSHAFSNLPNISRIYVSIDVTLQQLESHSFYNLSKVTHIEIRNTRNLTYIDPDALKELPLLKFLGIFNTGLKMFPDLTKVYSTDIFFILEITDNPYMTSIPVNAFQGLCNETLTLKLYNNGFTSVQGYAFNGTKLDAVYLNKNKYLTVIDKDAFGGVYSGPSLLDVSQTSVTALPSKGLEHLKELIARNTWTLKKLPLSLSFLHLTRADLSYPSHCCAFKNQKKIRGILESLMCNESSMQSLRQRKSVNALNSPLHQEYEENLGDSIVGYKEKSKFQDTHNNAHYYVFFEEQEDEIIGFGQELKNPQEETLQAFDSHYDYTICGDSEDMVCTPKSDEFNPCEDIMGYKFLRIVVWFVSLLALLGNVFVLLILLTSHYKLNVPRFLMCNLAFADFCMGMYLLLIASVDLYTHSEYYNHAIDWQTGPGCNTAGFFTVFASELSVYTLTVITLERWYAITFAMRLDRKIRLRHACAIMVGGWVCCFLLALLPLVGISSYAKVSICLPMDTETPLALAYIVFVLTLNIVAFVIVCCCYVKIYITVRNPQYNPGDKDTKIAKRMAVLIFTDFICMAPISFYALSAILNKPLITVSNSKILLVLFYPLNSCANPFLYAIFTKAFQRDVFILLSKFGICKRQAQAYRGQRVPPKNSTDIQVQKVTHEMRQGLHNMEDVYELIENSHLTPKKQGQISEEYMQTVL

Consider `CCCCN(CCCC)SN(C)C(=O)Oc1cccc2c1OC(C)(C)C2`, for which the Potency entry in experiment [1], in [2], in experiment [3], in experiment [4], in [7] and in [8] was “inactive” throughout. Moreover, the result in experiment [5], in experiment [6] and in experiment [9] was inactive.

Regarding `OCCN(CCO)CCO`, the Potency result in experiment [1], in experiment [2], in [3], in experiment [4], in [10] and in experiment [11] was “inactive” each time. The Potency entry in experiment [12], in [7] and in [8] was “inactive” each time. In addition, the call in experiment [5], in experiment [6], in experiment [13], in [14] and in [9] was inactive.

Take `O=C(NC(=O)c1c(F)cccc1F)Nc1cc(Cl)c(OC(F)(F)C(F)C(F)(F)F)cc1Cl` (stereo unspecified): the Potency result in experiment [1], in experiment [2], in [15], in experiment [16], in [3] and in experiment [4] was “inactive” each time. For the same compound, the Potency entry in experiment [10], in experiment [11], in experiment [7] and in experiment [8] was “inactive” each time. The compound was called inactive in [17], in experiment [5], in experiment [6], in experiment [14] and in experiment [9]. The figures for the activity change, positive = activation in experiment [18] (at 42.5 µM (top of the series)) and in [18] (at 92.4 µM (top of the series)) were -26% (inactive) and -26.5% (inactive), respectively. The Potency in experiment [12] is 12.3 µM (active) and inactive.

For the compound `Nc1ccc(Br)cc1`, the Potency result in experiment [1], in [2], in experiment [19], in experiment [3], in [4] and in [10] was “inactive” throughout. Also, the Potency entry in experiment [11], in experiment [12], in experiment [7] and in experiment [8] was “inactive” in each case. The outcome in experiment [5], in experiment [6], in experiment [14] and in experiment [9] was inactive.

On to `CCN(CC)c1ccccc1`, for which the Potency result in experiment [1], in experiment [4], in [10], in experiment [11], in experiment [12] and in [7] was “inactive” each time. Also, in experiment [8], the Potency result was “inactive”. Besides, the call in [5], in experiment [6], in [14] and in experiment [9] was inactive.

As for `CC(C)N1C(=O)c2ccccc2NS1(=O)=O`, the Potency result in [1], in experiment [16], in [3], in experiment [4], in experiment [10] and in experiment [20] was “inactive” each time. Further, the Potency result in [12], in [7] and in experiment [8] was “inactive” each time. Also, the outcome in [17], in [5], in experiment [6], in experiment [14] and in [9] was inactive. Also, the activity change, positive = activation in [18] (at 92.4 µM (top of the series)) is -10.6% (inactive) and -6.56% (inactive).

For `COC(=O)c1ccccc1N`, the Potency entry in experiment [2], in experiment [15], in experiment [19], in experiment [16], in experiment [3] and in experiment [4] was “inactive” in each case. Also, the Potency result in experiment [10], in experiment [11], in experiment [20], in experiment [12], in experiment [7] and in experiment [8] was “inactive” throughout. Besides, the compound was classed as inactive in experiment [17], in [5], in experiment [6], in [13], in experiment [14] and in [9]. In experiment [18] (at 92.4 µM (top of the series)), the activity change, positive = activation was 4.73% (inactive) and 5.15% (inactive).

As to `CCCCOC(=O)c1ccccc1C(=O)OCCCC`, the Potency result in experiment [2], in experiment [15], in [19], in experiment [16], in experiment [4] and in experiment [10] was “inactive” throughout. Further, the Potency entry in experiment [20], in [12], in experiment [7] and in experiment [8] was “inactive” in each case. Besides, the compound was classed as inactive in experiment [17], in experiment [5], in experiment [6], in [14] and in [9]. For the same compound, the activity change, positive = activation in [18] (at 92.4 µM (top of the series)) was -4.86% (inactive) and -5.73% (inactive).

Regarding `C=CC(N)=O`, the Potency result in experiment [1], in [19], in experiment [3], in [4], in [10] and in [20] was “inactive” throughout. In addition, the Potency entry in experiment [12], in experiment [7] and in [8] was “inactive” each time. Also, the compound was called inactive in experiment [5], in [6], in [13], in experiment [14] and in [9]. The activity change, positive = activation in experiment [18] (at 92.4 µM (top of the series)) was 7.14% (inactive).

The values are drawn from PubChem BioAssay (Tox21).
